Screening results as filed in PubChem BioAssay.
Shh pathway inh: Hedgehog pathway signaling inhibitors, primary screen, luminescence, Shh-LIGHT2 cells, Gli-luciferase. Shh-LIGHT2 Gli-luciferase reporter, 30 h. inhibition, % (no concentration beside the values). hit rate 2.1% among 22,000. AID 2313, 2010;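 active means mean inhibition across valid replicates above about 65%, limit read from the data; inconclusive means mean under the limit, yet half or more replicates past it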;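 further: pathway switched on by Shh-conditioned medium diluted 1 in 25 in low serum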
MITF inhib: inhibitors of MITF, primary screen, MITF inhibitor project, cell-based, luminescence; inhibition, % (no concentration beside the values); TRPM1 promoter luciferase, 24 h; hit rate 0.28% among 37,000; in the data active means inhibition above about 85%; inconclusive means no clear call, values can overlap the other calls; inactive means below about 68%;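 further: human melanocyte line stably carrying TRPM1 promoter luciferase reporter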
Hits are given with their value; . = inactive; ? = inconclusive; / = not tested or not shown; ! = not confirmed by another sample. The entries come from a sample that favours hits as a whole.

SMILES	Shh pathway inh	MITF inhib
COC1CC(OC2C(C)OC(OC3C(C)OC(OC4C(C)OC(O[C@H]5CC[C@@]6(C)C(=CC[C@]7(O)C6CC(OC(=O)c6ccccc6)[C@@]6(C)[C@]7(O)CC[C@@]6(O)C(C)=O)C5)CC4OC)CC3OC)CC2OC)OC(C)C1O (stereo partly drawn)	.	.
CO[C@H]1[C@H](O)[C@H](O[C@H]2CC[C@]3(C)C4CC[C@]5(C)[C@H](C6=CC(=O)OC6)CC[C@]5(O)C4CC[C@@H]3C2)O[C@@H](C)[C@@H]1O (stereo partly drawn)	.	.
Fc1ccc(C(OCCN2CCN(C/C=C/c3ccccc3)CC2)c2ccc(F)cc2)cc1	84	100
COc1cccc(CNCCc2c[nH]c3ccccc23)c1O	/	.
CCc1cccc(CC)c1N(COC)C(=O)CCl	.	.
C=C1C(=O)O[C@@H]2/C=C(/C)CC/C=C(/C)C[C@@H](OC(=O)/C(=C/CO)CO)C12 (stereo partly drawn)	.	.
CC(=O)O[C@@H](c1nc2ccccc2c(=O)n1[C@@H]1C[C@@]2(OC1=O)c1ccccc1N1C(=O)[C@H](C)N(O)[C@@H]12)C(C)C	.	.
CCOCN(C(=O)CCl)c1c(C)cccc1CC	80	99
N#CC(C#N)=NNc1ccc(OC(F)(F)F)cc1	82	.
COc1ccc2c(c1OC)C(=O)O[C@@H]2[C@@H]1c2cc3c(cc2CCN1C)OCO3	.	.
Fc1ccc(C(OCCN2CCN(CCCc3ccccc3)CC2)c2ccc(F)cc2)cc1	67!	.
C=C1[C@@H](C)[C@H]2[C@H](Cc3ccccc3)NC(=O)[C@]23[C@H](OC(C)=O)C=C[C@](C)(O)C(=O)[C@@H](C)C/C=C/[C@H]3[C@@H]1O	73	.
COc1cc2c(cc1O)C1Cc3ccc(OC)c(O)c3CN1CC2 (stereo not drawn)	.	.
CO[C@H]1C[C@H](OC2CCC3(C)C4CCC5(C)C(C6=CC(=O)OC6)CC(OC(C)=O)C5(O)C4CC[C@H]3C2)O[C@@H](C)[C@@H]1O (stereo partly drawn)	.	.
CC(C)c1cc2c(cc1O)[C@@]1(C)CCCC(C)(C)[C@@H]1CC2O (stereo partly drawn)	.	.
N#CC(C#N)=Cc1ccc(O)c(O)c1	?	.
O=C1NC(=O)C(CCc2ccncc2)(CCc2ccncc2)C(=O)N1c1ccccc1F	/	.
CC(C)(C)c1cc(C=C(C#N)C#N)cc(C(C)(C)C)c1O	104	88
COc1ccc(C(=O)O[C@H]2CC[C@@]3(C)[C@@H]4CC[C@H]5[C@]6(O)C[C@H](O)[C@@]7(O)[C@@H](CN8C[C@@H](C)CC[C@H]8[C@@]7(C)O)[C@]6(O)C[C@@]53O[C@]24O)cc1OC	.	.
COC(=O)c1ccc(OP2(=O)COc3ccccc3OC2)cc1	.	.
c1ccc(CCCN2CCN(CCOC(c3ccccc3)c3ccccc3)CC2)cc1	86	.
